Screening data (PubChem)
TIM10 inh: growth inhibitors of TIM10 yeast strain; S. cerevisiae TIM10 strain growth, BacTiter-Glo luminescence, 24 h; inhibition, % at 10 µM; 1.4% of 330,000 active;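 active = inhibition of 40% or more at the single tested concentration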;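 also: wild-type TIM10 isogenic control strain grown at permissive 25 °C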
tim23-1 inh: growth inhibitors of tim23-1 mutant yeast | 1.3% of 330,000 active | inhibition, % at 20 µM | AID 463212 | S. cerevisiae tim23-1 growth, BacTiter-Glo luminescence, 24 h;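 active = growth inhibition of the mutant yeast at or above 50%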;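 also: temperature-sensitive mutant grown at 25 °C; plate controls were DMSO-treated mutant yeast for no effect and medium wells lacking yeast for full effect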
NALP1 inh: inhibitors of NALP1 inflammasome in yeast; S. cerevisiae NALP1/ASC/caspase-1 growth, X-gal OD620, 72 h; inhibition, % at 10 µM; 0.61% of 280,000 active; AID 2071; in the data active = inhibition mostly above about 24%, no sharp cut-off; inactive = mostly below about 32%
SKKanGAS inh: inhibitors of SKKanGAS S. pyogenes growth in kanamycin (SK-promoter or general growth effect). inhibition, % at 7.5 µM. 1.3% of 300,000 active. BacTiter-Glo, 6 h;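 active = mean replicate score, as percent of positive control median, at least 50; inconclusive = mean below 50 but one replicate at or above 50; inactive = mean and every replicate below 50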;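 also: strain carries kanamycin resistance gene driven by streptokinase promoter and grows in 40 µg/ml kanamycin; loss of luminescence reflects streptokinase promoter inhibition or plain growth inhibition; 0% = median of DMSO wells and 100% = positive control at its reference dose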
tim10-1 inh: inhibits growth of tim10-1 mutant yeast | S. cerevisiae tim10-1 ts strain growth, BacTiter-Glo, 24 h | inhibition, % at 20 µM | 2.2% of 330,000 active;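 active = inhibition of at least 40%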;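 also: mutant grown at 25 °C; 0% = DMSO wells with yeast and 100% = wells holding no yeast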
NLRP3 yeast inh: inhibitors of NALP3 inflammasome in yeast; Yeast reconstituted NLRP3/ASC/caspase-1, beta-gal luminescence, 24 h; inhibition, % at 10 µM; 0.39% of 330,000 active;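 active = inhibition of 50% or more; inactive = inhibition below 50%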;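 also: plate controls were induced DMSO wells for no effect and uninduced yeast grown without galactose for full effect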
tim10-1 confirm: tim10-1 yeast growth inhibition, confirmed; shares compounds with tim10-1 inh; S. cerevisiae tim10-1 ts strain growth, BacTiter-Glo, 24 h; inhibition, % at 20 µM; 56% of 7,400 active; AID 463213;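 active = inhibition of yeast growth at or above a set limit in either of two repeat tests at 20 µM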;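 also: tim10-1 mutant grown at permissive 25 °C to find synthetic lethal compounds; 0% = DMSO yeast wells and 100% = medium wells without yeast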
tim10 confirm: confirmation of TIM10 yeast growth inhibitors; S. cerevisiae tim10 strain growth, BacTiter-Glo luminescence, 24 h; 63% of 4,600 active; shares compounds with TIM10 inh; inhibition, % at 10 µM;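 active = inhibition of yeast growth at or above a set limit in either of two replicates at 10 µM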;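 also: this counterscreen used the strain with wild-type TIM10; 0% = yeast with DMSO and 100% = medium wells lacking yeast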
tim23-1 confirm: confirmation of tim23-1 mutant yeast growth inhibitors; S. cerevisiae tim23-1 growth, BacTiter-Glo luminescence, 24 h; 83% of 4,400 active; shares compounds with tim23-1 inh; inhibition, % at 20 µM;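 active = inhibition above about 39% in either of two replicate wells at 20 µM, limit read from the data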;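 also: temperature-sensitive tim23-1 mutant grown at 25 °C; 0% = DMSO wells with yeast and 100% = medium wells without yeast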
* = called active by the depositor; ? = inconclusive; . = not tested or not shown. An excerpt weighted towards active compounds, which were near 4.9% of everything screened.

SMILES | TIM10 inh | tim23-1 inh | NALP1 inh | SKKanGAS inh | tim10-1 inh | NLRP3 yeast inh | tim10-1 confirm | tim23-1 confirm | others
O=C(NCCC1CCCCN1S(=O)(=O)c1ccccc1)C(=O)NCc1ccc(F)cc1 (configuration not stated) | 4 | 21 | . | -10 | 26 | 15 | . | .
CCCC(C(=O)NCCC(C)C)N(Cc1ccccc1Cl)C(=O)c1snc(C(N)=O)c1N (configuration not stated) | 0 | 24 | 15 | 5 | 17 | 6 | . | .
COc1ccc(C2c3ccc(O)cc3Oc3ncn4nc(-c5cccnc5)nc4c32)cc1OC (configuration not stated) | 3 | 19 | -7 | 28 | 7 | 0 | . | .
Cc1ccc(OCC(O)Cn2c3ccccc3c3ccccc32)cc1 (configuration not stated) | 20 | 33 | 8 | -1 | 34 | 5 | . | .
N/C(Cc1cccc2ccccc12)=N\OC(=O)c1ccccc1F | 61* | 67* | 17 | 20 | 55* | 12 | 50* | 76* | tim10 confirm=71*
CC1=NNC(=O)/C1=C\c1cn(-c2ccccc2)nc1-c1ccc(Cl)cc1 | 89* | 89* | 38 | 66* | 83* | 34 | 71* | 68* | tim10 confirm=89*
O=C1NC(Cc2ccccc2)c2nc3ccc(F)cc3c(=O)n2-c2cc(Cl)ccc21 (configuration not stated) | 4 | 22 | . | . | 21 | 11 | . | .
COc1ccc(C(=O)Oc2c(OC)cc(C(=S)N3CCOCC3)cc2OC)cc1OC | 3 | 13 | 6 | -6 | 6 | 0 | . | .
CC12CCC(C(=O)N(CSC(=S)N/N=C\c3ccccc3O)C1=O)C2(C)C (configuration not stated) | 44* | 66* | -7 | 108* | 47* | 33 | 24 | 57* | tim10 confirm=38*
CC1CCN(c2cc(N)c(Cl)cc2[N+](=O)[O-])CC1 | 41* | 72* | -1 | 8 | 52* | 31 | 37* | 65* | tim10 confirm=-12
COC(=O)c1ccccc1NC(=S)NC(=O)c1ccc2c(c1)OCO2 | 62* | 72* | -10 | 5 | 63* | 2 | 41* | 39* | tim10 confirm=45*
COc1ccc(-c2cc3nc(C)cc(N)n3n2)cc1 | 47* | 54* | 9 | 41 | 62* | 14 | 44* | 64* | tim10 confirm=14
O=C(NCCN1C(=O)S/C(=C\c2ccc(Cl)cc2Cl)C1=O)C1=COCCO1 | 47* | 57* | . | -9 | 41* | 31 | 47* | 67* | tim10 confirm=48*
Cc1ccc2c(=O)n3c(nc2c1)C(Cc1ccccc1)NC(=O)c1cc(Cl)ccc1-3 (configuration not stated) | 7 | 26 | . | . | 9 | 7 | . | .
N/C(Cc1ccccc1)=N\OC(=O)c1cccc2ccccc12 | 85* | 68* | 78 | 4 | 77* | -5 | 57* | 50* | tim10 confirm=91*
COc1ccc2cc(/C=C/C(=O)c3ccco3)c(Cl)nc2c1 | 46* | 52* | 4 | 0 | 45* | 20 | 38* | 48* | tim10 confirm=16
Cc1cccc(N2CCN(C(=O)C3(S(=O)(=O)c4ccc(Cl)cc4)CC3)CC2)c1C | -2 | -5 | 2 | 1 | -28 | -16 | . | .
Cc1csc2nc(COC(=O)c3ccc(Cl)c([N+](=O)[O-])c3)cc(=O)n12 | -18 | 5 | . | . | -14 | 0 | . | .
O/C=c1\ccc2cccc3nc(C(F)(F)F)nc1c23 | 52* | 50* | 0 | 15 | 63* | 3 | 54* | 50* | tim10 confirm=51*
Fc1ccc(CNC(=S)Nc2cccc(Cl)c2)cc1 | 38 | 50* | 22 | 19 | 48* | 14 | 41* | 52*
Cc1ccc(CSc2nc3ccccc3cc2C=O)cc1 | 25 | 69* | 13 | 6 | 48* | 13 | 47* | 57*
CCOC(=O)N1CCN(C(=O)COC(=O)c2ccccc2NCCO)CC1 | 1 | 2 | . | 0 | 4 | 2 | . | .
CCC(C(=O)O/N=C(\N)c1ccccc1)c1ccccc1 (configuration not stated) | 54* | 56* | 26 | 28 | 56* | -3 | 53* | 43* | tim10 confirm=49*
CC(=O)c1ccc(Nc2ccc(-c3ccccc3C)nn2)cc1 | 20 | 3 | 19 | 9 | 15 | 30 | . | .
O=Nc1c(-c2cccc([N+](=O)[O-])c2)nc2ncccn12 | 84* | 89* | 10 | 0 | 91* | 20 | 91* | 73* | tim10 confirm=98*
SMILES | TIM10 inh | tim23-1 inh | NALP1 inh | SKKanGAS inh | tim10-1 inh | NLRP3 yeast inh | tim10-1 confirm | tim23-1 confirm | others
O=C(Cc1ccccc1)NCC(=O)N1CCN(c2ccccc2F)CC1 | -6 | -11 | 14 | 12 | -8 | 15 | . | .
O=C(CSc1ccc(Br)cc1)NC1CCS(=O)(=O)C1 (configuration not stated) | 10 | 11 | . | -10 | 7 | 4 | . | .
O=C(Nc1ccccc1N1CCOCC1)c1ccc([N+](=O)[O-])o1 | 90* | 70* | 10 | 17 | 80* | 13 | 80* | 71* | tim10 confirm=94*
Cc1c(C(=O)NCc2ccc3c(c2)OCO3)oc2ccccc12 | 41* | 53* | -46 | 4 | 48* | 19 | 42* | 55* | tim10 confirm=28
Cc1ccc(NC(=S)NC(=O)C2CC2)cc1Cl | 30 | 61* | 10 | . | 49* | 38 | 14 | 49*
O=c1[nH]c(SCc2n[nH]c(=S)n2-c2ccccc2)nc2sc3c(c12)CCC3 | 12 | -1 | 2 | 3 | 14 | 25 | . | .
CN1C(=O)/C(=C/c2cc(N=Nc3ccccc3)ccc2O)SC1=S | 36 | 55* | -12 | 34 | 51* | 43 | 41* | 65*
COc1cc2nc(SCc3ccc(F)cc3)n(Cc3cccs3)c(=N)c2cc1OC | 17 | 24 | 4 | 14 | 24 | 13 | . | .
CCOC(=O)c1c(N)sc2c(O)c(Br)ccc12 | 53* | 52* | 17 | -3 | 50* | -15 | 50* | -24 | tim10 confirm=47*
COc1cccc(NC(=O)C2C3C=CC4(O3)C2C(=O)N(CCCN2CCCCC2)C4C(=O)NC2CCCCC2)c1 (configuration not stated) | -8 | 9 | -8 | 3 | 17 | 20 | . | .
N/C(=N\OC(=O)c1ccccc1Br)c1cccc([N+](=O)[O-])c1 | 41* | 39 | 11 | 0 | 79* | 26 | 84* | . | tim10 confirm=54*
Cc1cc(-c2ccc(Cl)cc2)n2nc(N)nc2n1 | 7 | 6 | 10 | -10 | 10 | 11 | . | .
COc1ccc2c(c1)-c1nc(/N=C/c3ccc(O)c(OC)c3)sc1CC2 | . | . | -10 | . | . | . | . | .
